Counter-ions that a name gives are not always drawn.

This experiment concerns Danio rerio larvae (5 dpf). Briefly: startle (activity period 16 minus period 15, 20-s interval sound) minus DMSO control (percentage points); higher = stronger startle response than DMSO larvae. Particulars: 10 µM; exposure time: 3 h pre-incubation + 3 h imaging. As for the experimental part:
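Wild-type 5 dpf zebrafish larvae (n=48 per drug, 96-well plates, 28.5 °C) were exposed to Tocris FDA-approved library compounds at 10 µM (0.1% DMSO) for 3 h before and 3 h during imaging. Images were taken every 6 s during visual (moving coloured lines) and acoustic stimuli, and larvae were tracked with the DeepLabCut-based Z-LaP Tracker. Each behavioural measure is the treated-group mean minus the DMSO vehicle control mean (n=844), in percentage points. This mapping covers compounds with 4-character plate codes.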
Regarding `COC(=O)C1=C(C)NC(C)=C(C(=O)OC(C)C)C1c1cccc2nonc12` (stereo not given) [Isradipine], the startle is -8.8.
On to `CN(C)CCC[C@@]1(c2ccc(F)cc2)OCc2cc(C#N)ccc21` [Escitalopram oxalate], for which the startle is -7.28.
As for `OCCN(CCO)c1nc(N2CCCCC2)c2nc(N(CCO)CCO)nc(N3CCCCC3)c2n1` [Dipyridamole], the figure is 7.7; as for `CC(=O)Oc1ccccc1C(=O)O` [Aspirin], -4.
The result for `N[C@@H]1[C@H]2CN(c3nc4c(cc3F)c(=O)c(C(=O)O)cn4-c3ccc(F)cc3F)C[C@@H]12` [Trovafloxacin mesylate] reads -8.4; that for `CN(C)CCc1c[nH]c2ccc(Cn3cncn3)cc12` [Rizatriptan benzoate], 4.04; that for `Nc1nc(F)nc2c1ncn2[C@@H]1O[C@H](CO)[C@@H](O)[C@@H]1O` [Fludarabine], 4.52.
The result for `CCCN(CCC)S(=O)(=O)c1ccc(C(=O)O)cc1` [Probenecid] reads 0.405; that for `Nc1nc2c(ncn2COCCO)c(=O)[nH]1` [Acyclovir], -0.609.
As for `O=C1CCc2cc(OCCCCc3nnnn3C3CCCCC3)ccc2N1` [Cilostazol], the startle came out at 1.37.
The result for `O=C(c1ccc(OCCN2CCCCC2)cc1)c1c(-c2ccc(O)cc2)sc2cc(O)ccc12` [Raloxifene hydrochloride] reads 2.55; that for `Cc1cccc(CN2CCN(C(c3ccccc3)c3ccc(Cl)cc3)CC2)c1` (stereo not given) [Meclizine dihydrochloride], -7.54; that for `NC(=O)c1ncn([C@@H]2O[C@H](CO)[C@@H](O)[C@H]2O)n1` [Ribavirin], 2.04.
As for `CCCCC(=O)N(Cc1ccc(-c2ccccc2-c2nnn[nH]2)cc1)[C@H](C(=O)O)C(C)C` [Valsartan], the startle worked out at 0.232.
Consider `Clc1ccc(COC(Cn2ccnc2)c2ccc(Cl)cc2Cl)c(Cl)c1` (stereo not given) [Miconazole nitrate], for which the startle came to 5.64.
The result for `O=C(O[C@@H]1C[C@@H]2C[C@H]3C[C@H](C1)N2CC3=O)c1c[nH]c2ccccc12` [Dolasetron mesylate] reads 0.504; that for `C/C(O)=C(\C#N)C(=O)Nc1ccc(C(F)(F)F)cc1` [Teriflunomide], -2.62.
As for `CCOC(=O)[C@H](CCc1ccccc1)N[C@@H](C)C(=O)N1[C@H](C(=O)O)C[C@@H]2CCC[C@@H]21` [Ramipril], the figure is -0.503; as for `N#Cc1ccc(C(c2ccc(C#N)cc2)n2cncn2)cc1` [Letrozole], 6.54.
As for `Nc1nc2[nH]cc(CCc3ccc(C(=O)N[C@@H](CCC(=O)O)C(=O)O)cc3)c2c(=O)[nH]1` [Pemetrexed], the figure is -5.08.
In the case of `O=C(O)c1cc(/N=N/c2ccc(S(=O)(=O)Nc3ccccn3)cc2)ccc1O` [Sulfasalazine], the startle is -1.
The result for `CC/C(=C(\c1ccccc1)c1ccc(OCCN(C)C)cc1)c1ccccc1` [Tamoxifen citrate] reads -1.09; that for `Cc1ccc(-c2cc(C(F)(F)F)nn2-c2ccc(S(N)(=O)=O)cc2)cc1` [Celecoxib], -8.09.
The result for `CCCCCCCCc1ccc(CCC(N)(CO)CO)cc1` reads -6.92; that for `Cc1c(-c2ccc(O)cc2)n(Cc2ccc(OCCN3CCCCCC3)cc2)c2ccc(O)cc12` [Bazedoxifene acetate], -3.07; that for `CC(=O)S[C@@H]1CC2=CC(=O)CC[C@]2(C)[C@H]2CC[C@@]3(C)[C@@H](CC[C@@]34CCC(=O)O4)[C@H]12` [Spironolactone], 2.27.
As for `Cc1cc(C2CCCCC2)n(O)c(=O)c1` [Ciclopirox], the figure is -8.19; as for `Nc1cc(N2CCCCC2)nc(N)[n+]1[O-]` [Minoxidil], -1.64; as for `Cn1nnc2c(C(N)=O)ncn2c1=O` [Temozolomide], 2.78.
For `CN1CC[C@@H](NC(=O)Nc2ccc(C#N)cc2)C[C@@H]1c1nc2ccccc2[nH]1`, the startle is -4.15.
As for `CCOC(=O)N1CCC(=C2c3ccc(Cl)cc3CCc3cccnc32)CC1` [Loratidine], the figure is 8.94.
The result for `CN1CCC[C@@H]1CCO[C@](C)(c1ccccc1)c1ccc(Cl)cc1` [Clemastine fumarate] reads -7.64; that for `CN1CC2c3ccccc3Oc3ccc(Cl)cc3C2C1` (stereo not given) [Asenapine maleate], -6.16.
As for `C=CC(=O)N1CCC[C@@H](n2nc(-c3ccc(Oc4ccccc4)cc3)c3c(N)ncnc32)C1` [Ibrutinib], the figure is 4.43.
For `O=C(O)CCCc1ccccc1` [Sodium 4-Phenylbutyrate], the startle is -5.61.
The result for `Nc1cccc2c1CN(C1CCC(=O)NC1=O)C2=O` (stereo not given) [Lenalidomide] reads -4.19.
Turning to `C[C@H](Cc1cc2c(c(C(N)=O)c1)N(CCCO)CC2)NCCOc1ccccc1OCC(F)(F)F` [Silodosin], the startle stood at 2.61.
`CC(C)c1nc(N(C)S(C)(=O)=O)nc(-c2ccc(F)cc2)c1/C=C/[C@@H](O)C[C@@H](O)CC(=O)O` [Rosuvastatin calcium]: the startle was -0.514.
As for `NS(=O)(=O)c1cc(C(=O)O)c(NCc2ccco2)cc1Cl` [Furosemide], the figure is -3.94; as for `Cc1ccc(O)c([C@H](CCN(C(C)C)C(C)C)c2ccccc2)c1` [Tolterodine L-tartrate], -5.5.

These data come from the supplement of paper PMC9950053.
